# According to the supplement of paper PMC6555819:
# Legend:
# Assay in all cases: PBM binding z-score (relative to random genomic background probes); higher = stronger binding; sequences stand for … in GC…GCGATTGACAGCGTAGAATGAAGG
# [1] = tested on: FXR:RXRa (NR concentration 270 nM, RXRa partner concentration 90 nM)
# Outline: (§1)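 Probes were double-stranded and carried 34-nt variable regions with direct-repeat seeds, single-nucleotide variants, half-site ablations and random human genomic background sequences, printed on custom Agilent 4×180K protein-binding microarrays. Arrays were incubated 1 h with ligand-free nuclear receptor dimers in PBS pH 7.4, 2% milk, 0.02% Triton X-100, 1 mM DTT, 0.2 mg/mL BSA and 0.4 mg/ml salmon testes DNA. Antibodies against each partner (one per run) detected binding, and scanned fluorescence was regression-normalized. Binding z-scores use the random background probes as reference.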
# [2] = tested on: LXRa:RXRa (NR concentration 270 nM, RXRa partner concentration 90 nM)
# Outline: as §1
# [3] = tested on: LXRa homodimer (NR concentration 270 nM)
# Outline: as §1
# [4] = tested on: LXRb:RXRa (NR concentration 270 nM, RXRa partner concentration 90 nM)
# Outline: as §1
# [5] = tested on: LXRb homodimer (NR concentration 270 nM)
# Outline: as §1
# [6] = tested on: PPARa:RXRa (NR concentration 270 nM, RXRa partner concentration 90 nM)
# Outline: as §1
# [7] = tested on: PPARg:RXRa (NR concentration 180 nM, RXRa partner concentration 90 nM)
# Outline: as §1
# [8] = tested on: PPARg:RXRa 270nM:90nM, anti-RXR (NR concentration 270 nM, RXRa partner concentration 90 nM)
# Outline: as §1
# [9] = tested on: PPARg:RXRa 30nM:10nM, anti-RXR (NR concentration 30 nM, RXRa partner concentration 10 nM)
# Outline: as §1
# [10] = tested on: PPARg:RXRa 90nM:30nM, anti-RXR (NR concentration 90 nM, RXRa partner concentration 30 nM)
# Outline: as §1
# [11] = tested on: PPARg:RXRa DBDmut IVT, anti-RXR (DBD mutation: RXRa K156A/R161A, NR concentration 270 nM, RXRa partner concentration 90 nM)
# Outline: as §1
# [12] = tested on: PPARg:RXRa IVT, anti-PPARg (NR concentration 270 nM, RXRa partner concentration 90 nM)
# Outline: as §1
# [13] = tested on: PPARg DBDmut:RXRa IVT, anti-PPARg (DBD mutation: PPARg1 K132A/R137A, NR concentration 270 nM, RXRa partner concentration 90 nM)
# Outline: as §1
# [14] = tested on: PPARg DBDmut IVT, anti-PPARg (DBD mutation: PPARg1 K132A/R137A, NR concentration 270 nM)
# Outline: as §1
# [15] = tested on: PPARg homodimer (NR concentration 180 nM)
# Outline: as §1
# [16] = tested on: PXR:RXRa (NR concentration 270 nM, RXRa partner concentration 90 nM)
# Outline: as §1
# [17] = tested on: PXR homodimer (NR concentration 270 nM)
# Outline: as §1
# [18] = tested on: RARa:RXR (NR concentration 270 nM, RXRa partner concentration 90 nM)
# Outline: as §1
# [19] = tested on: RARa homodimer (NR concentration 270 nM)
# Outline: as §1
# [20] = tested on: RARb:RXRa (NR concentration 270 nM, RXRa partner concentration 90 nM)
# Outline: as §1
Sequence,PBM binding z-score [1],PBM binding z-score [2],PBM binding z-score [3],PBM binding z-score [4],PBM binding z-score [5],PBM binding z-score [6],PBM binding z-score [7],PBM binding z-score [8],PBM binding z-score [9],PBM binding z-score [10],PBM binding z-score [11],PBM binding z-score [12],PBM binding z-score [13],PBM binding z-score [14],PBM binding z-score [15],PBM binding z-score [16],PBM binding z-score [17],PBM binding z-score [18],PBM binding z-score [19],PBM binding z-score [20]
CCAGACAGGTGACAAGGTAACTCAGCCTCGATTA,0.0849,0.145,-0.212,-0.039,-0.466,0.6,0.825,0.508,-0.365,0.0365,1.41,1.61,-0.344,-0.0688,0.918,-0.151,-0.207,0.278,0.367,0.783
AGAACGAGGGCAATGCGTTGATAGCACGGGTGGC,0.0853,0.264,-0.517,-0.19,-0.678,1.3,1.36,0.671,-0.109,0.215,2.94,2.57,1.12,0.0782,-0.251,0.219,0.111,0.271,-0.114,2.21
TCTAGTTGGCCAAAGGTCACACACTCGAAATGCG,5.4,5.41,3.89,5.44,1.17,6.16,11,9.37,11.1,11.3,2.73,5.56,0.249,0.877,6.18,5.82,1.45,6.89,3.8,4.93
GTAGCAAGGTGAATAGGTCGTTGATGAGTAGGCG,0.435,0.286,-0.884,0.119,-1.35,2.05,0.986,1.48,0.12,0.807,1.19,1.9,-0.625,-1.04,0.211,0.451,-0.13,1.08,-0.0167,1.74
CTCGAAAGGACGTGCTCAGGTGAGTATACCAAAC,0.0322,-0.223,-0.388,-0.196,-0.277,-0.124,0.136,-0.268,-0.294,-0.148,-0.218,-0.388,-0.653,-0.179,-0.0329,-0.345,-0.1,0.0274,-0.22,0.749
CCTAGCAGGGCAGGGTCACTCAAGCATTTCGCTT,2.68,2.17,-0.361,2.12,-1.22,3.32,1.4,2.37,-0.0964,1.47,0.873,1.78,-1.54,-0.906,1.69,2.92,-0.402,3.98,-0.114,3
TCTATTAGTTGATTAGGGCACCCGAAACAGCGGA,0.613,0.698,0.336,0.367,0.572,0.646,0.343,1.83,3.73,2.91,2.25,1.68,0.695,1.2,1.1,0.419,0.671,0.573,1.64,0.873
ACTAGCAGGCAAAGTTTGGGTCACTCAAACAAAG,0.0773,0.185,-0.475,0.807,-0.762,1.33,-0.0441,0.288,-0.32,0.224,-0.359,0.492,-0.258,-0.0533,0.153,0.68,-0.439,1.32,-0.701,1.07
ACTATTAGTTGACTTAGGGCAACTGATACGACGC,0.17,0.0575,0.162,0.0522,0.38,0.0544,0.858,0.0451,0.501,0.431,-0.0413,0.813,1.58,1.31,0.722,0.176,0.201,0.431,0.297,1.01
CAAACTAGGTCACGAAAGGTCAAACTCGAATGAC,7.61,8.32,8.55,7.66,3.3,6.75,10.5,8.69,6.95,8.93,8.89,8.97,2.74,2.02,5.15,7.23,4.8,7.97,4.28,5.84
CATACAGGGTCAGCTAGGCCAAAGTAGGGACGGC,4.83,3.04,0.0314,2.39,0.557,4.4,3.32,3.26,0.781,1.85,0.935,2.57,0.812,0.367,1.48,2.55,0.23,3.25,0.847,4.14
ACCTCTAGGTAAAGATAGTTCAGTGAATGCAAAT,0.216,3.68,0.25,0.57,-0.307,0.0564,0.269,0.318,0.0482,0.178,2.21,1.04,-0.152,0.355,-0.326,0.747,0.128,0.271,-0.309,0.426
TCTATTAATTGATTAGGGCAACCGAAACAGCGGA,0.209,0.405,1.09,0.283,0.631,0.559,0.157,1.87,3.6,2.5,1.84,1.09,0.728,1.07,2.22,0.386,1.53,0.419,2.52,0.75
ATCTCTAGGTAACAAGTTCTGTGAAAGAGAGGAC,0.351,0.0214,0.142,0.0812,0.681,0.641,1.01,1.5,0.751,1.08,3.07,2.91,1.35,1.11,0.9,0.15,0.424,0.67,0.681,0.332
ACAGTCAGGTGAGTGAAGGTAACTCAGCTGGACG,0.264,0.217,-0.578,-0.682,-0.538,-0.317,0.268,0.101,-0.17,-0.277,0.794,0.82,-0.123,-0.515,-0.608,-0.47,-0.728,-0.00233,0.0121,0.775
ACTCGGAGGACAAAAGTCAGAGCTACGCCAGTGA,-0.293,-0.245,-0.424,-0.518,-0.302,0.347,1.41,2.68,0.796,2.08,0.176,-0.114,-1.08,-0.828,0.0197,-0.626,-0.332,-0.564,-0.279,0.928
CGAAATAGGTCATCCAGGACAGTGAATACATTGA,5.99,4.69,1.25,3.8,0.842,5.87,7.32,6.78,4.39,6.21,7.78,7.89,2.68,2.13,2.1,3.15,1.18,3.92,1.27,4.59
CCTATTAGTTGGCCATAAGGGCAACCGAAGCTCG,0.403,0.0422,-0.122,-0.00443,-0.0843,0.154,0.332,0.665,-0.257,0.493,0.405,0.608,0.65,-0.464,0.599,0.101,0.238,0.307,0.354,1.11
CCTTACGGATCAAGGTTATAGCACGGGTGGTACG,0.336,0.57,0.38,0.5,0.21,0.917,0.684,0.188,-0.114,0.0556,-0.655,0.0573,-0.059,0.154,0.562,0.548,0.798,0.636,1.03,0.891
GCTAGTAGGCCATTTGGGTCACTCAATGACGGGC,-0.0419,-0.00892,-0.666,-0.044,-0.894,1.98,2.27,2.41,0.459,1.79,5.94,5.02,-0.157,-0.997,0.311,0.202,-0.242,0.598,-0.704,1.47
ATCTCTTGGTAAAGTTCAGTGAAAGATCGATAGA,1.08,2.09,1.65,1.6,1.5,1.69,1.54,3.02,1.39,2.65,0.216,0.63,1.4,1.94,1.76,2.41,2.31,1.63,1.65,2.82
CGAGCTAGGTCATCCAGGACAGTGAATACATTGA,4.29,2.49,0.492,1.96,0.0673,3.54,2.6,2.25,0.528,1.35,3.44,3.06,0.0496,-0.51,1.51,1.88,0.935,2.15,0.298,3.85
CCTAGCAGGCCAGGGTTACTCAAGCATTTCGCTT,-0.32,0.0268,-0.897,0.041,-1.32,0.412,-0.105,0.539,-0.759,-0.212,0.153,-0.137,-1.74,-1.06,-0.6,-0.139,-0.48,0.193,-0.665,0.303
ACTTCCGGGTCAACGAGGTTATAGCACGCGTATA,6.37,4.46,0.851,4.24,1.38,5.23,6.06,5.53,2.51,4.51,4.21,5.27,1.78,0.785,3.05,4.91,6.49,4.87,0.82,3.97
TCTATTAGTGGAAGGGCAACCGACGAGTCCGTTT,0.67,0.688,0.218,0.807,0.57,0.716,0.0931,1.91,3.26,2.56,2.03,0.68,0.155,-0.147,0.597,0.698,0.821,0.778,0.46,1.59
CCGATTGGGGCATAAGGTTACCATAAGCCAGCCC,0.433,2.07,-0.331,0.749,-0.968,1.96,1.92,2.87,0.812,2.27,1.21,1.53,-1.1,-1.31,0.682,0.17,-0.12,1.42,-0.579,1.66
CAAACTAGGTCAAGAGGTCAAAATCCGCTTCCCG,6.73,6.04,5.14,5.6,1.75,6.65,9.69,8.11,7.03,8.2,7.82,8.13,1.85,1.15,4.78,5.89,1.57,7.65,1.73,5.35
CGTCCAAGGTCAAGTTCAGTGAAAGAGACTCGAA,8.18,5.89,2.13,4.76,2.42,5.94,5.62,5.92,2.3,4.88,2.98,3.88,1.06,-0.344,3.64,5.19,3.9,5.39,2.56,5.66
